Data on 36 compounds can be found in PubChem BioAssay (NCI).

This is part of a sample that, as a whole, favours compounds with a hit. Of some 79,000 tested, about 15% had one in any assay. Unmarked numbers belong to inactive results. Calls of active or inactive are those of the source. Cut-off read from the data, not from the text of the source: active = growth inhibition above about 70%; inactive = the rest.

A short description of assay [1]: NCI Yeast Anticancer Drug Screen. Data for the rad50 strain (AID 155).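 Note: 0% = growth of vehicle-only cultures of the same strain.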 To be noted: S. cerevisiae rad50 strain growth inhibition; at 50.0 µM; hits give high values. Summed up: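 Yeast carrying a defined DNA repair defect were exposed to test compounds, and growth was compared with vehicle-treated controls to give percent inhibition.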
Assay [2] in a line: NCI Yeast Anticancer Drug Screen. Data for the mec2-1 strain (AID 157). To be noted: S. cerevisiae mec2-1 strain, at 50.0 µM, hits give high values. The essentials: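 Using mec2-1 yeast: add compound, measure growth, express inhibition versus vehicle-treated cultures.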
The nature of assay [3]: NCI Yeast Anticancer Drug Screen. Data for the sgs1 mgt1 strain (AID 161).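 Note: 0% = growth of cultures given vehicle only.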 As to conditions: S. cerevisiae sgs1 mgt1 strain, at 50.0 µM, hits give high values. Summed up:
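Percent growth inhibition was derived by comparing compound-exposed mutant yeast with vehicle-exposed cultures. The strain carries alterations in DNA damage repair.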

The nature of assay [4]: NCI Yeast Anticancer Drug Screen. Data for the cln2 rad14 strain (AID 165).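 Note: 0% = growth equal to vehicle treated cultures.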 As to conditions: S. cerevisiae cln2 rad14 strain, at 50.0 µM, hits give high values. The essentials: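 Yeast strain cln2 rad14, bearing defects in cell cycle control and DNA repair, serves as the test system; values reflect growth inhibition compared with vehicle.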
The nature of assay [5]: NCI Yeast Anticancer Drug Screen. Data for the bub3 strain (AID 167). As to conditions: S. cerevisiae bub3 mutant strain, at 50.0 µM, hits give high values. Summed up:
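Compounds were applied to a genetically altered yeast strain carrying a cell-cycle control defect. Growth inhibition was scored against vehicle-treated controls.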

Assay [6] can be described thus: NCI Yeast Anticancer Drug Screen. Data for the mlh1 rad18 strain (AID 175). As to conditions: S. cerevisiae mlh1 rad18 strain growth inhibition; at 50.0 µM; hits give high values. Summed up:
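Steps: expose repair-defective yeast to compound; measure growth; express inhibition against vehicle-treated controls.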

On to `CC1OC(c2ccccc2)OC1C` (stereo unspecified), for which the growth inhibition was 18.6% in assay [1]; -4.65% in assay [2]; -6.9% in assay [3]; -29.9% in assay [4]; -18.9% in assay [5]; 11.8% in assay [6].
Regarding `Cc1c(C)n(COCCO)c2ncnc(N)c12`, the growth inhibition in assay [1] was -14.2%; in assay [2] it was -37.1%; in assay [3] it was -23.6%; in assay [4], 13.8%; in assay [5] it was -12.6%; in assay [6], -39%.
Regarding `O=[N+]([O-])c1ccc(Nc2ccccc2)c([N+](=O)[O-])c1`, the growth inhibition in assay [1] was 2.4%; in assay [2] it was -12.8%; in assay [3], -1.4%; in assay [4] it was -32.2%; in assay [5], -7.05%; in assay [6] it was 8.5%.
With `CCOC(=O)CNC(=O)C(CCSCc1ccccc1)NC(=O)OCc1ccccc1` (stereo unspecified), the growth inhibition in assay [1] is -2.75%; in assay [2], 6.55%; in assay [3], 0.3%; in assay [4], 28.6%; in assay [5], 4.45%; in assay [6] it was 15.2%.
Regarding `N#CCCC(CC#N)S(=O)(=O)O` (stereo unspecified), the growth inhibition is 14.3% in assay [1]; 1.65% in assay [2]; -7.75% in assay [3]; -54.6% in assay [4]; 15.7% in assay [5]; -13.1% in assay [6].
Regarding `CCC(C)C(=O)OCC1(c2ccc(C)cc2OC(=O)C(C)C)CO1` (stereo unspecified), the growth inhibition in assay [1] was 15.7%; in assay [2], -2.45%; in assay [3], 19.2%; in assay [4], -1%; in assay [5], -6%; in assay [6], 12.2%.
On to `O=C(OC(C[n+]1ccccc1)c1ccccc1)c1ccccc1` (stereo unspecified), for which the growth inhibition is -0.55% in assay [1]; -0.9% in assay [2]; 4.5% in assay [3]; 14.5% in assay [4]; -6.4% in assay [5]; 34% in assay [6].
Take `CSc1cccc(NC(=O)/C=C/C(=O)O)c1`: the growth inhibition in assay [1] was -3.05%; in assay [2], 5.1%; in assay [3], 16.3%; in assay [4], -58.5%; in assay [5], 6.65%; in assay [6], -0.9%.
On to `COc1ccc(/C=N/NC(=O)c2cnc3[nH]c(=O)n(C)c(=O)c3c2)cc1`, for which the growth inhibition is 10.7% in assay [1]; 10.3% in assay [2]; 30.6% in assay [3]; 5.45% in assay [4]; 11.2% in assay [5]; 22.4% in assay [6].
On to `CCCCCCCCCC1OCC(COCC)O1` (stereo unspecified), for which the growth inhibition in assay [1] is -2.6%; in assay [2] it was -9%; in assay [3], 7.5%; in assay [4] it was -17.4%; in assay [5] it was 14.8%; in assay [6], -7.15%.
For `CC(=O)c1c(Cl)cc(Cl)c(Cl)c1Cc1c(Cl)c(Cl)cc(Cl)c1C(C)=O`, the growth inhibition in assay [1] is 9.5%; in assay [2], 9.8%; in assay [3], 7%; in assay [4] it was 18.2%; in assay [5] it was 5.95%; in assay [6] it was 9.55%.
For `COc1cc(/C=C/C(=O)NCCc2c[nH]c3ccc(O)cc23)ccc1O`, the growth inhibition was -9.25% in assay [1]; -0.75% in assay [2]; 9.3% in assay [3]; 11.8% in assay [4]; 3.15% in assay [5]; 6.75% in assay [6].
As for `CCCC(C)(CCC)OC(=O)Nc1cccc2ccccc12`, the growth inhibition in assay [1] is -3%; in assay [2] it was -4.2%; in assay [3] it was -4.4%; in assay [4] it was -10.7%; in assay [5] it was 6.95%; in assay [6] it was 15.2%.
For `COc1cc(C2SCC(=O)N2NC(=O)c2ccc(NC(C)=O)cc2)cc(OC)c1OC` (stereo unspecified), the growth inhibition is -11.8% in assay [1]; -3.95% in assay [2]; -5.2% in assay [3]; 6.15% in assay [4]; -12.4% in assay [5]; -12.2% in assay [6].
Take `COC1=C2CC(C)CC(OC)C(OC(C)=O)C(C)/C=C(\C)C(OC(N)=O)C(OC)/C=C\C=C(/C)C(=O)NC(=CC1=O)C2=O` (stereo unspecified): the growth inhibition was 90% (active) in assay [1]; 91% (active) in assay [2]; 92.2% (active) in assay [3]; 87.2% (active) in assay [4]; 90.7% (active) in assay [5]; 89.4% (active) in assay [6].
In the case of `CC(C)NS(=O)(=O)c1ccccc1`, the growth inhibition was 19.4% in assay [1]; -3.1% in assay [2]; 10.6% in assay [3]; 6.75% in assay [4]; 0.6% in assay [5]; 26.9% in assay [6].
For `CCc1cccc(CC)c1NC(=O)c1ccc(C)cc1`, the growth inhibition in assay [1] was -6.25%; in assay [2], -30%; in assay [3] it was 9.4%; in assay [4], 7.2%; in assay [5] it was -1.35%; in assay [6], -4%.
Consider `c1ccc(Cc2[nH]nc(-c3ccccc3)c2N=Nc2ccccc2)cc1`, for which the growth inhibition in assay [1] is 5.55%; in assay [2], -34.9%; in assay [3], 2.65%; in assay [4], -16.4%; in assay [5], 8.45%; in assay [6] it was -6.1%.
Take `CC(C)(C)CC(C)(C)NCc1ccc(Cl)cc1`: the growth inhibition in assay [1] was 78.6% (active); in assay [2], 45%; in assay [3] it was 61.3%; in assay [4], 40.2%; in assay [5], 65.6%; in assay [6], 60.6%.
For `CCOC(=O)C1=C(C)N(NC(N)=O)C(C)(O)C12CCOC2=O` (stereo unspecified), the growth inhibition in assay [1] is 32%; in assay [2], 0%; in assay [3] it was -10.8%; in assay [4] it was 13.1%; in assay [5] it was 3.2%; in assay [6] it was 39%.
For the compound `COCOc1ccc(-c2ccc(O)cc2)cc1`, the growth inhibition in assay [1] is 10.8%; in assay [2], 9.95%; in assay [3], 0%; in assay [4], -47.2%; in assay [5], 18.9%; in assay [6], 5.15%.
Consider `CCc1nnc2sc3c(Cl)c4nn5c(CC)nnc5sc4c(Cl)c3nn12`, for which the growth inhibition in assay [1] was 37.2%; in assay [2] it was -6.2%; in assay [3], 16.8%; in assay [4], 24.2%; in assay [5], -0.3%; in assay [6] it was 12.5%.
As to `O=[N+]([O-])c1cc(Br)c2ccccc2c1`, the growth inhibition is 6.7% in assay [1]; 4.9% in assay [2]; 6.45% in assay [3]; 2% in assay [4]; 18.2% in assay [5]; 15.1% in assay [6].
`CCOC(=O)/C=C/C=C(\OCC)C1CCC2C3CC=C4CC(OC(C)=O)CCC4(C)C3CCC12C` (stereo unspecified): the growth inhibition in assay [1] was -4%; in assay [2] it was -0.35%; in assay [3], 23.1%; in assay [4], 19.4%; in assay [5], -3.3%; in assay [6], -2.55%.
Consider `N#CCCBr`, for which the growth inhibition in assay [1] is 23.9%; in assay [2] it was 0.15%; in assay [3] it was 7.45%; in assay [4], -22.6%; in assay [5] it was 15.7%; in assay [6], 31.1%.
Consider `CCNC(=O)Nc1ccccn1`, for which the growth inhibition was -8.4% in assay [1]; -1.55% in assay [2]; 8.85% in assay [3]; 0.5% in assay [4]; -5.05% in assay [5]; -2.4% in assay [6].
`CC(=O)Oc1ccc2c(c1)oc1c3ccc(OC(C)=O)cc3n(C)c(=O)c21`: the growth inhibition was -20.1% in assay [1]; -44.8% in assay [2]; -16% in assay [3]; -4.3% in assay [4]; -7.95% in assay [5]; -23.4% in assay [6].
Turning to `C=C(C(=O)O)C1CC[C@@]2(C)CC(O)CC(=C)C2C1` (stereo partly specified), the growth inhibition was 16.4% in assay [1]; -0.95% in assay [2]; -8.1% in assay [3]; 5.3% in assay [4]; -2.9% in assay [5]; 14.7% in assay [6].
`CC1=C(C(=O)NCc2ccccc2)C(c2ccccc2C)C(C(=O)NCc2ccccc2)=C(C)N1`: the growth inhibition was 52.1% in assay [1]; 26% in assay [2]; 31.6% in assay [3]; -10.9% in assay [4]; 36% in assay [5]; 25.4% in assay [6].
With `C[C@H](N)C(O)/C=C/c1ccccc1` (stereo partly specified), the growth inhibition in assay [1] is 5.1%; in assay [2], -9.05%; in assay [3], -0.7%; in assay [4], -2.55%; in assay [5] it was -0.3%; in assay [6] it was -7.05%.
In the case of `CC=C(c1ccc(OC)cc1)c1ccc(OC)cc1`, the growth inhibition is 0.9% in assay [1]; -9.95% in assay [2]; 5% in assay [3]; -46.9% in assay [4]; 2.55% in assay [5]; -4.5% in assay [6].
For `C=C1C(=O)OC2/C=C(\C)CC(O)/C=C(/CO)CC(OC(=O)/C(C)=C/C)C12` (stereo unspecified), the growth inhibition was -4.5% in assay [1]; -33.6% in assay [2]; -6.55% in assay [3]; -1.9% in assay [4]; -1.65% in assay [5]; -58.5% in assay [6].
`C=C[C@]1(O)CCC[C@]2(C)C(=O)CCC12C` (stereo partly specified): the growth inhibition was -2.8% in assay [1]; -21.9% in assay [2]; -19.2% in assay [3]; 10.8% in assay [4]; -22.2% in assay [5]; -31.9% in assay [6].
For the compound `CC(C)(C)[Si](C)(C)Oc1cc(CO)cc2c1cc(=N)o[n+]2[O-]`, the growth inhibition in assay [1] was -27.6%; in assay [2], -12.9%; in assay [3], -23.2%; in assay [4] it was -30.9%; in assay [5] it was -1.15%; in assay [6], -31.2%.
`CC1C2(C)OC(=N)C(C#N)(C(c3ccco3)O2)C1(C#N)C#N` (stereo unspecified): the growth inhibition was 6.75% in assay [1]; 3.1% in assay [2]; -6.55% in assay [3]; 5.95% in assay [4]; -9.65% in assay [5]; -1.4% in assay [6].
As to `CC1(C(=O)O)CCCC2(C)C3=CC(=O)CCC3=CCC12` (stereo unspecified), the growth inhibition in assay [1] is -3.7%; in assay [2], 18.1%; in assay [3] it was 8.7%; in assay [4], 2.95%; in assay [5], 24.7%; in assay [6], 4.5%.
